# Among all 69,000 compounds or so, about 8,600 (12%) showed an effect of 50% or more. What follows is part of a selection rich in strong results, with near analogues and random picks from the rest.
# Test system: Plasmodium berghei
# Assay: Screen against P. berghei liver stage (PbLuc), transformed with Luciferase, at 10uM
# Assay type: functional, HepG2
# Conditions: tested at 10 uM
row,SMILES,INHIBITION
1,COCC(=O)N1CC[C@H]2N(C)CC[C@@]2(C(=O)Nc2ccccc2)CC1,3.25%
2,CCO[C@H]1C[C@@H](O)C12CCN(C(=O)CC(F)(F)F)CC2,90.2%
3,Cc1ccsc1CNC(=O)N(C)Cc1cnn(C)c1,-14.86%
4,O=C(NCCc1nnc2n1CCCCC2)N1CCC2(CCCC2)CC1,-56.9%
5,CC(C)CNC(=O)c1nc(COc2ccc3c(c2)OCO3)no1,57.7%
6,CCOc1ccc(Cl)cc1C1CCCCN1 (configuration not stated),54.9%
7,Cc1nn(C(=O)c2cccnc2)c(C)c1C,64.6%
8,O=C(CC1Cn2ncnc2NC1=O)Nc1ccccc1 (configuration not stated),-46.2%
9,Cc1nc(NCCSc2cnn[nH]2)c2c(C)noc2n1,1.56%
10,O=C(Cc1cccs1)N1CCc2nnc(COc3cncnc3)n2CC1,47.5%
11,O=S1(=O)NC2(CCCN(Cc3ccc(F)cc3)C2)COc2ccccc21 (configuration not stated),0.207%
12,c1cnc(N2CCC3(CC2)CN(CC2CC2)c2ccccc23)nc1,83.2%
13,CCC(CC)c1cc(CNC(=O)N2CCCC(N(C)C)C2)on1 (configuration not stated),-34%
14,Cc1ccnc(NC(=O)c2ccc(Cl)o2)c1,32.4%
15,Fc1cccc(CNCC2OCCc3cn(CC4CCOCC4)nc32)c1 (configuration not stated),68.4%
16,CC(C(=O)NCCCN1CCOCC1)n1cncn1 (configuration not stated),-22.9%
17,CCOc1ccnc(N2CCN(C(=O)c3ccn(C)c(=O)c3)CC2)n1,4.71%
18,CCOc1ccc(NC(=O)N2CCOC(C(N)=O)C2)cc1Cl (configuration not stated),-16.9%
19,Cc1cnc(N2CCn3cc(CNC(=O)CC4CC4)nc3C2)nc1,25.6%
20,O=C([C@H]1CC[C@@H]2[C@@H](CCN2C2CCCCC2)O1)N1CCOCC1,20.6%
21,O=C1CN(C(=O)C2CN(c3cccc(Cl)c3)CCO2)CCN1 (configuration not stated),3.46%
22,COc1ccc(-c2nc(CN3CCc4cncnc4C3)no2)cc1,5.72%
23,CN(C(=O)c1ncn2c1CN(C)S(=O)(=O)c1ccccc1-2)C1CC1,-30%

row,SMILES,INHIBITION
1,CN(C)[C@H]1CN(C(=O)CCCc2ccc(F)cc2)C[C@@H]1C1CC1,28.4%
2,Cc1nc(CN(C)Cc2nc(-c3ccccc3)no2)co1,14.3%
3,CC(C)c1nnc2n1CC(CNCc1nc3ccccc3s1)CC2 (configuration not stated),43.3%
4,CCc1noc(C(C)N(C)Cc2cc(Br)ccc2OC)n1 (configuration not stated),51.5%
5,Cc1ccc(CNC2CCc3nc(C(C)C)nn3C2)o1 (configuration not stated),-17.7%
6,CCCc1nnc(NCCc2noc(C3CCC3)n2)o1,12.7%
7,O=c1[nH]c(-c2ccncc2)ncc1-c1ccnc(NC2CC2)n1,18.9%
8,CC(C)NC(=O)NCc1cc(-c2ccco2)n(CC(F)(F)F)n1,20.4%
9,CCN(Cc1cccc2c1OCO2)C(=O)Nc1ccccn1,-67.3%
10,COc1ccc(-c2cc(CN)ccc2F)c(OC)c1OC,30.9%
11,CN(Cc1cccnc1)C1CC2(CCN(c3ncc(F)cn3)CC2)C1,49.1%
12,CC(=O)c1cc(CC(=O)NCc2ccc(CN(C)C)cc2)cs1,50.1%
13,CCN(CC)S(=O)(=O)N(CC)Cc1ccc2c(c1)OCCO2,-19.9%
14,CCCn1c(C)c(CC(=O)N(C)CC(=O)OC)c2c1CC(C)(C)CC2=O,4.25%
15,CCn1nc(C)c(CCNC(=O)C2CCCN(C(C)=O)C2)c1C (configuration not stated),-20.2%
16,COCC1CN(S(=O)(=O)Cc2ccccc2)Cc2c1cnn2C (configuration not stated),54.1%
17,CCCNC(=O)CCOc1cccc(F)c1,14.465%
18,CN(C)c1nccc(C2CCCN2S(=O)(=O)c2cn(C)cn2)n1 (configuration not stated),12.3%
19,CC(C)C(C(=O)N1CCN(Cc2cscn2)CC1)n1cncn1 (configuration not stated),-7.71%
20,O=C(CC1CC1)N1CCn2cc(Cn3cccn3)nc2C1,42.7%
21,Cc1cc(CN2CC[C@H]3C[C@H](C)O[C@@H]3C2)no1,34.1%
22,COCc1cc(NCc2ccccc2OC)ncn1,12.6%
23,c1ccc2oc(N3CCCCC3Cn3cncn3)nc2c1 (configuration not stated),55.5%

row,SMILES,INHIBITION
1,Cc1nnc([C@H]2C[C@@H]3CCN(Cc4ccc(C)o4)C[C@H]3O2)[nH]1,31.7%
2,Cc1cccc(N2CCOC(C(=O)O)C2)c1 (configuration not stated),14.7%
3,O=C(C1=CCCC1)N1CCC2(CC1)CC(Oc1cccnc1)CO2 (configuration not stated),41.3%
4,NC1(c2nc(-c3ccccc3)cc(=O)[nH]2)CCCC1,-13.7%
5,CCn1cc(CN2C[C@@H]3CCCN3C[C@@H]2CCSC)c(C)n1,46.1%
6,Cc1cc(F)c(S(=O)(=O)NCC(C)(C)N)cc1F,37.6%
7,COCc1cnc2n1CCN(C(=O)C1=CCCCC1)C2C (configuration not stated),14.2%
8,Cc1n[nH]c(C)c1-c1cc(-c2cccc(O)c2)nc(N)c1C#N,57.6%
9,N#Cc1cccc(C(=O)N2C[C@@H]3CC[C@H]2CN(C(=O)C2CCC2)C3)c1,28.5%
10,Cc1ccc(C(=O)NC2CCN(Cc3cccc4c3OCCO4)CC2)s1,33.8%
11,Cc1nn(C)cc1C(C)Nc1ncc(C(N)=O)cc1Cl (configuration not stated),71.1%
12,CCc1noc(CCCC(=O)N2CCCC(c3ccn[nH]3)C2)n1 (configuration not stated),42.8%
13,Cc1noc(C)c1CN1CCO[C@H]2CN(Cc3cccc(F)c3)C[C@H]21,62.9%
14,CC(C)COC1CCN(C(=O)c2ccc(C(F)(F)F)[nH]c2=O)CC1,63.5%
15,COc1ccc(-c2nnc([C@H]3CCN(C4CCC4)C3)o2)cc1,57.8%
16,CN1CCCC(CCC(=O)NCCCn2ncc3ccccc32)C1 (configuration not stated),17%
17,O=C(c1cccnc1)N1CCOC(c2ccc(-c3cncnc3)cn2)C1 (configuration not stated),31.6%
18,CC(NC(=O)NCCC(=O)OC(C)(C)C)c1nncn1C (configuration not stated),25.4%
19,COc1ccc(C)c(NC(=O)NCc2ncnn2C)c1,51.1%
20,Cc1nc(C)n(CC2CCCN(CC(=O)Nc3nnc(C)s3)C2)n1 (configuration not stated),33.25%
21,COc1cc(CNCCn2ccnc2)cc2c1OCO2,17.4%
22,N#Cc1ccc(CNC(=O)NCCC(=O)NC2CCCC2)c(F)c1,17.1%
23,O=C(Cc1ccc2c(c1)CCC2)N1CCN(c2cnccn2)CC1,-46.4%

row,SMILES,INHIBITION
1,COCCN1CCC(CN(CC2CCCO2)C(=O)CCC(F)(F)F)CC1 (configuration not stated),6.67%
2,CO[C@@H]1CCN(Cc2cnn(C)c2)[C@@H]2CN(Cc3ccco3)C[C@@H]21,7.11%
3,CCc1cnc(CN(C)C2CCN(CC(=O)Nc3cc(C)on3)C2)o1 (configuration not stated),-32%
4,Cc1n[nH]c(C)c1CN(C)C(C(=O)O)c1c(F)cccc1OC(C)C (configuration not stated),40.6%
5,CCc1nccn1CC(=O)Nc1cccc(N2CCCC2)c1,74.55%
6,CCn1ncc(CN(C)C(=O)c2cc(C(F)(F)F)n(C)n2)c1C,1.86%
7,CC(C)N(C)Cc1n[nH]c2c1CCN(C(=O)c1ccc[nH]1)C2,2.79%
8,Cc1cnn(CC2CCCN2C(=O)CCc2cscn2)c1 (configuration not stated),19.965%
9,COCCOc1ncccc1C(=O)Nc1ccc(-n2cncn2)c(F)c1,13.1%
10,COCCC(=O)N(C)CCC1=CCN(C)CC1,-6.274%
11,CCC(CN1CCCC1)n1cncc1-c1cnn(-c2ccccc2)c1 (configuration not stated),33.95%
12,O=C(NCCOCC(F)(F)F)c1ccc(-c2ccccc2)[nH]c1=O,14.4%
13,CN(C)C(=O)N1CCN(C(=O)c2ccc(Cl)cc2)CC2(CNC(=O)C2)C1 (configuration not stated),21.7%
14,O=C(C1CC1)N1CCC(c2nc(O)c3c(n2)CCN(C2CCCC2)C3)C1 (configuration not stated),22.7%
15,CCc1ccc(C(=O)NC[C@H]2CCCN2C(=O)c2ccc(CC)o2)o1,-3.68%
16,CC(C)CN1C[C@H]2CCN(c3ncccn3)CC[C@H]2S1(=O)=O,-14.9%
17,CN(C)C(=O)[C@@H]1C[C@@H]2CCN(Cc3ccc4c(c3)OCO4)C[C@@H]2O1,13.1%
18,CNC(=O)[C@@H]1CN(C(=O)CCOC)C[C@H]1c1ccnc(N2CCCC2)n1,-4.68%
19,Cc1nc(N)ncc1C(=O)N1CCCC(CCc2ccccc2F)C1 (configuration not stated),43.9%
20,Cc1cc(C(=O)Nc2cnn(CC(=O)NC3CCCC3)c2)c(C)s1,12.4%
21,Cc1nn(C)c(C)c1NC(=O)CCn1ncc2ccccc21,35.8%
22,c1cc(CN2C[C@@H]3OCCN(CCN4CCCC4)[C@@H]3C2)co1,15.7%
23,Cc1ccc(NC2CCN(C(=O)CCCc3cccs3)CC2)nn1,-3.7%

row,SMILES,INHIBITION
1,Cc1cccc(CN2CC[C@H]3OCC[C@@]3(C(=O)N3CCOCC3)C2)n1,12.6%
2,Cc1cccc(C(C(=O)N(C)Cc2ccon2)N(C)C)c1 (configuration not stated),25.9%
3,CN1CCN(Cc2cnn(-c3ccccc3Cl)c2)[C@H]2CS(=O)(=O)C[C@H]21,-54.8%
4,O=C(NCC(c1cccs1)N1CCOCC1)c1ccc(F)cc1Cl (configuration not stated),-14.5%
5,CSC1(CNC(=O)N(C)Cc2ccc(C)s2)CCOCC1,57.3%
6,CCc1ccc(NS(=O)(=O)c2cc3c(c(C(=O)O)c2)OCCO3)cc1,9.14%
7,Cc1ccc(NC(=O)Nc2c[nH]c(=O)[nH]c2=O)c(C)c1,50.8%
8,Cn1cc(N2CCCC(SCc3ccco3)C2=O)cn1 (configuration not stated),9.79%
9,O=C(c1ccc2cc[nH]c2c1)N1CCCN(Cc2cscn2)CC1,13.6%
10,CNc1cc(N2CCCC2CNCc2ccccn2)ncn1 (configuration not stated),-21.3%
11,COc1cccc(C(=O)N2CCC(Nc3ccc(C)nn3)CC2)c1,21.5%
12,O=C(Nc1ccncc1)N(CCO)Cc1ccsc1,-42.2%
13,Cc1cccc(CN2C[C@@H]3CC[C@H]2CN(Cc2[nH]cnc2C)C3)n1,58.5%
14,COc1ccccc1C(O)CNC(=O)NCc1csc(C)n1 (configuration not stated),13.3%
15,CC(C)=CCC1(CO)CCCN(S(C)(=O)=O)C1 (configuration not stated),28.7%
16,C[C@@H]1C[C@H](C(F)(F)F)n2nc(C3CCN(S(=O)(=O)N(C)C)CC3)cc2N1,-2.11%
17,CC1CCN(C(=O)C(C)Oc2ccc3c(c2)OCO3)CC1 (configuration not stated),-20.5%
18,CC(C)C(C)(O)CNc1cccc(F)c1C#N (configuration not stated),-23.8%
19,O=C(c1cccc(F)c1)N1CCC2(CC1)CN(c1ccccn1)CCO2,57.9%
20,Cc1ccccc1-n1cc(-c2ccnc(N3CCCC(CN)C3)n2)cn1 (configuration not stated),-29.6%

# Source: ChEMBL document CHEMBL4513216, “Probing the Open Global Health Chemical Diversity Library for Multistage-Active Starting Points for Next-Generation Antimalarials” (ACS Infect Dis, 2020)
